The text below walks through data of article PMC7862700, “An all-to-all approach to the identification of sequence-specific readers for epigenetic DNA modifications on cytosine”.

Common to all, as to experiment: DAPPL (digital affinity profiling via proximity ligation, sequencing); 10 mM Tris-HCl pH 7.5, 50 mM NaCl, 1 mM DTT, 4% glycerol, room temperature, 30 min; GST-TFs on glutathione beads, 16-mer random dsDNA library, 0.1% formaldehyde crosslink after washing; high values mean tight binding
What all share (conditions): protein: recombinant; tags: N-terminal GST; dsDNA, one strand shown

The target of one test is T1, FLI1 (Homo sapiens, UniProt Q01543 1-452).
T1 sequence: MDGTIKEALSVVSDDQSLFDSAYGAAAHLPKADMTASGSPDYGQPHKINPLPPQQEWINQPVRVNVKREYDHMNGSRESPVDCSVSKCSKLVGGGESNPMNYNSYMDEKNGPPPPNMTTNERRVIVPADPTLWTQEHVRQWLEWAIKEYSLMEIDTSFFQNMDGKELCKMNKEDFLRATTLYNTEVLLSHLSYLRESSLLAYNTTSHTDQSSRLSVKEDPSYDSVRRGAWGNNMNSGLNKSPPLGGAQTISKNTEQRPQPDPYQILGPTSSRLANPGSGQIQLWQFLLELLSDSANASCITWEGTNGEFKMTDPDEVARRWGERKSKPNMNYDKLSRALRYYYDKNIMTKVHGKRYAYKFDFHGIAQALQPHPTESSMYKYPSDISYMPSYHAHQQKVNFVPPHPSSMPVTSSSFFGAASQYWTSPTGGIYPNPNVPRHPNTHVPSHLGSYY
The gist of the method: (§1)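 Yeast served to express human transcription factors as GST fusions, which were then captured on glutathione beads and labelled with DNA barcodes. Pooled with a tag-only sample, they were incubated with 200 nmole of a 16-mer random double-stranded DNA library for 30 min at room temperature in Tris/NaCl/DTT/glycerol buffer, washed, crosslinked with 0.1% formaldehyde, ligated by proximity, amplified by PCR and sequenced. Dividing each hexamer's read frequency for a factor by its frequency for the tag-only sample gives the binding signal.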

The next test deals with T2, ELK1 (Homo sapiens, UniProt P19419 1-428).
T2 sequence: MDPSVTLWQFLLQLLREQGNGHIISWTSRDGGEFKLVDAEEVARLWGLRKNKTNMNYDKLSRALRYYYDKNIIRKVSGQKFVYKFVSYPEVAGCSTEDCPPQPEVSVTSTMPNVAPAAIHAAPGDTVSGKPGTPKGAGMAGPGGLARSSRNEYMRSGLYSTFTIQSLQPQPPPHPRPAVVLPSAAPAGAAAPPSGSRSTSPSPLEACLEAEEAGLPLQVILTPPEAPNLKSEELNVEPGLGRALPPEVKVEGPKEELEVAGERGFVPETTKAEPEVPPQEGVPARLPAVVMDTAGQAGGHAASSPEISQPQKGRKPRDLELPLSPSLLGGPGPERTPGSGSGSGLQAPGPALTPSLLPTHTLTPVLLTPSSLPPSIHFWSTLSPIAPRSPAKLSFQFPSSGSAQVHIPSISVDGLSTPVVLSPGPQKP
The gist of the method: as §1

The target in another test is T3, GABPA (Homo sapiens, UniProt Q06546 1-454).
T3 sequence: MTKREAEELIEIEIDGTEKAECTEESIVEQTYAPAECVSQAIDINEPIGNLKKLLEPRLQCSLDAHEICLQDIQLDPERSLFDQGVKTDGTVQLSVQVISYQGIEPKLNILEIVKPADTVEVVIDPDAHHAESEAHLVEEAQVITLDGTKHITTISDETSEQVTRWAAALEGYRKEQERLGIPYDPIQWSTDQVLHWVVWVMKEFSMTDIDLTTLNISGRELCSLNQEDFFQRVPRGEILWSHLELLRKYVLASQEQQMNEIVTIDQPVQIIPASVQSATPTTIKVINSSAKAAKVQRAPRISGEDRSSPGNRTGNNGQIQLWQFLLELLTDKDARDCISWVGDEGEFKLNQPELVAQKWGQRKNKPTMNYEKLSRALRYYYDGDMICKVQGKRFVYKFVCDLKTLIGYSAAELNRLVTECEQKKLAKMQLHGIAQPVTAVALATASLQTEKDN
The gist of the method:
as §1

A further test addresses T4, ERG (Homo sapiens, UniProt P11308 1-479).
T4 sequence: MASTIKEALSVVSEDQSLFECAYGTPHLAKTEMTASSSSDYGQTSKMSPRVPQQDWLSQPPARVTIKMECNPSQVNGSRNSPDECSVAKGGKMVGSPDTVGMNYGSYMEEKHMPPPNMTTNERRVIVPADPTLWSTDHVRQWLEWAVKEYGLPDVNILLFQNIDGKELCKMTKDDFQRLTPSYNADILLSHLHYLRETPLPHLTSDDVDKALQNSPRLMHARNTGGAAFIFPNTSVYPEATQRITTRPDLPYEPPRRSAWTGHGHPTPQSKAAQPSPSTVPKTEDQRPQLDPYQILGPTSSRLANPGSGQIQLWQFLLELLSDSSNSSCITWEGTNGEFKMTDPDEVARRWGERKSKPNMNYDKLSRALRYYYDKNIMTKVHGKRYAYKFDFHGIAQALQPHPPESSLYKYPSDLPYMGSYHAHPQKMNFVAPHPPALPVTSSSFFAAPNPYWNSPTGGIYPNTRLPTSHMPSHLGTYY
The gist of the method:
as §1

For the next test, the target named is ELF1 (Homo sapiens, UniProt P32519 1-619). The gist of the method:
as §1

The next test addresses T5, EHF (Homo sapiens, UniProt Q9NZC4 1-300).
T5 sequence: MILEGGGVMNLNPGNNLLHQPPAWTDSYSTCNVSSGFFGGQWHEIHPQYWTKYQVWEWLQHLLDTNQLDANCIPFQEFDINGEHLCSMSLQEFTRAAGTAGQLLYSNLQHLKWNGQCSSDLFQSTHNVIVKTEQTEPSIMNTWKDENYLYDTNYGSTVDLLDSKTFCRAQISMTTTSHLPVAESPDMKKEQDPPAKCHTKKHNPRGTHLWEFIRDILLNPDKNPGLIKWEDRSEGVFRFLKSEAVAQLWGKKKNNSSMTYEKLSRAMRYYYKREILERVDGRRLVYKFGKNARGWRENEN
Put shortly: as §1

In another test the target is SPI1 (Homo sapiens, UniProt P17947 1-270). Put shortly:
as §1

A further test has as its target SPIB (Homo sapiens, UniProt Q01892 1-262). Put shortly: as §1
In the next test the target is T6, ELK3 (Homo sapiens, UniProt P41970 1-407).
T6 sequence: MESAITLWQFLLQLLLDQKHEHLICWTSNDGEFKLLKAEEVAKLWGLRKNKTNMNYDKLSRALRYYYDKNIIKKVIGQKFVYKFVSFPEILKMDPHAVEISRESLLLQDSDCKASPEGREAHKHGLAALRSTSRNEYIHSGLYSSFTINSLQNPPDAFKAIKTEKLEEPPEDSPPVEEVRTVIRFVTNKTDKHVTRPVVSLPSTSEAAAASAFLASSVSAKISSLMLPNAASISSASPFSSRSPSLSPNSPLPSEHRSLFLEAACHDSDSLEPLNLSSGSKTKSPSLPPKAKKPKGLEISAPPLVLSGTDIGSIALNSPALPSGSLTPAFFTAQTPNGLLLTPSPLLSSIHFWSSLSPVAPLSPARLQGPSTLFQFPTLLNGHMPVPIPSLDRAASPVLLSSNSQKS
Put shortly: as §1

SPIB, sequence (Q01892 whole entry): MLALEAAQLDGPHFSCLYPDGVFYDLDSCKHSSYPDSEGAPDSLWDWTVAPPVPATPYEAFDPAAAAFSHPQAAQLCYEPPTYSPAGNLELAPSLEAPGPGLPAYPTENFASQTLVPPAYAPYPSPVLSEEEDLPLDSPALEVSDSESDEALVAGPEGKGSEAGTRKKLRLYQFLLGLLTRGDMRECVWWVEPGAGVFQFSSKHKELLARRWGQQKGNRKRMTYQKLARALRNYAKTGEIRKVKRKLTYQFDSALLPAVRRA
ELF1, sequence (P32519 whole entry): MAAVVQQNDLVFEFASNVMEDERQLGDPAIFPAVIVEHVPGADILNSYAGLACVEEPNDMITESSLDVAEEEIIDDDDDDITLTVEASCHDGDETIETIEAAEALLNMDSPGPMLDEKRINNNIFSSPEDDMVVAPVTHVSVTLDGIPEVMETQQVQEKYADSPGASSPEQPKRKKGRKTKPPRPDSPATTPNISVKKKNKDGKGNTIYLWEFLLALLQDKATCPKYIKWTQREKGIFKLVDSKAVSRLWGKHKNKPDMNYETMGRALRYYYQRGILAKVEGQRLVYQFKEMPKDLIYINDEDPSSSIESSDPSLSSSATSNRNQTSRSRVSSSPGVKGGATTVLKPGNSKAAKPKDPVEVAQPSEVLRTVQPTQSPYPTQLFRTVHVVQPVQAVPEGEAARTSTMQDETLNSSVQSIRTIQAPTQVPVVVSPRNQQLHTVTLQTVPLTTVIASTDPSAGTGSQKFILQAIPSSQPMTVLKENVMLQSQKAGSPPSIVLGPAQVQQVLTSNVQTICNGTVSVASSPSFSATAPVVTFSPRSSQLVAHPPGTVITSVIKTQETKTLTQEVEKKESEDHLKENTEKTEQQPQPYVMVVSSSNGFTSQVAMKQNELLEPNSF

For the sequence CGTTTT, the binding signal is 1.16 fold enrichment (6-mer frequency, TF over GST control) in the test with FLI1; 1.16 fold enrichment (6-mer frequency, TF over GST control) with ELK1; 1.34 fold enrichment (6-mer frequency, TF over GST control) in the test with GABPA; 1.36 fold enrichment (6-mer frequency, TF over GST control) with ERG; 1.17 fold enrichment (6-mer frequency, TF over GST control) with ELF1; 1.27 fold enrichment (6-mer frequency, TF over GST control) with EHF. Moreover, the binding signal in the test with SPI1 is 1.29 fold enrichment (6-mer frequency, TF over GST control); with SPIB, 1.32 fold enrichment (6-mer frequency, TF over GST control); with ELK3 it was 1.12 fold enrichment (6-mer frequency, TF over GST control).

Turning to ATCTTG, the binding signal in the test with FLI1 is 1.35 fold enrichment (6-mer frequency, TF over GST control); with ELK1, 1.38 fold enrichment (6-mer frequency, TF over GST control); with GABPA, 1.27 fold enrichment (6-mer frequency, TF over GST control); with ERG it was 1.39 fold enrichment (6-mer frequency, TF over GST control); with ELF1, 1.33 fold enrichment (6-mer frequency, TF over GST control); with EHF, 1.35 fold enrichment (6-mer frequency, TF over GST control). Also, the binding signal in the test with SPI1 was 1.3 fold enrichment (6-mer frequency, TF over GST control); with SPIB it was 1.31 fold enrichment (6-mer frequency, TF over GST control); with ELK3, 1.41 fold enrichment (6-mer frequency, TF over GST control).

As to ACTCAA, the binding signal is 1.19 fold enrichment (6-mer frequency, TF over GST control) with FLI1; 1.23 fold enrichment (6-mer frequency, TF over GST control) with ELK1; 1.22 fold enrichment (6-mer frequency, TF over GST control) in the test with GABPA; 1.21 fold enrichment (6-mer frequency, TF over GST control) in the test with ERG; 1.22 fold enrichment (6-mer frequency, TF over GST control) with ELF1; 1.18 fold enrichment (6-mer frequency, TF over GST control) with EHF. For the same sequence, the binding signal in the test with SPI1 is 1.24 fold enrichment (6-mer frequency, TF over GST control); with SPIB it was 1.23 fold enrichment (6-mer frequency, TF over GST control); with ELK3, 1.31 fold enrichment (6-mer frequency, TF over GST control).

Regarding TATGGG, the binding signal with FLI1 was 1.23 fold enrichment (6-mer frequency, TF over GST control); with ELK1 it was 1.06 fold enrichment (6-mer frequency, TF over GST control); in the test with GABPA, 1.25 fold enrichment (6-mer frequency, TF over GST control); with ERG, 1.15 fold enrichment (6-mer frequency, TF over GST control); with ELF1, 1.16 fold enrichment (6-mer frequency, TF over GST control); with EHF it was 1.37 fold enrichment (6-mer frequency, TF over GST control). Also, the binding signal with SPI1 is 1.21 fold enrichment (6-mer frequency, TF over GST control); with SPIB, 1.27 fold enrichment (6-mer frequency, TF over GST control); in the test with ELK3, 1.18 fold enrichment (6-mer frequency, TF over GST control).

On to CTTGCC, for which the binding signal in the test with FLI1 was 1.29 fold enrichment (6-mer frequency, TF over GST control); with ELK1, 1.17 fold enrichment (6-mer frequency, TF over GST control); with GABPA it was 1.3 fold enrichment (6-mer frequency, TF over GST control); with ERG it was 1.24 fold enrichment (6-mer frequency, TF over GST control); in the test with ELF1 it was 1.29 fold enrichment (6-mer frequency, TF over GST control); in the test with EHF it was 1.33 fold enrichment (6-mer frequency, TF over GST control). Also, the binding signal with SPI1 is 1.38 fold enrichment (6-mer frequency, TF over GST control); with SPIB, 1.22 fold enrichment (6-mer frequency, TF over GST control); with ELK3, 1.3 fold enrichment (6-mer frequency, TF over GST control).

Consider TTCCAA, for which the binding signal in the test with FLI1 is 1.39 fold enrichment (6-mer frequency, TF over GST control); with ELK1, 1.19 fold enrichment (6-mer frequency, TF over GST control); with GABPA it was 1.34 fold enrichment (6-mer frequency, TF over GST control); in the test with ERG it was 1.26 fold enrichment (6-mer frequency, TF over GST control); in the test with ELF1, 1.31 fold enrichment (6-mer frequency, TF over GST control); with EHF, 1.26 fold enrichment (6-mer frequency, TF over GST control). Also, the binding signal is 1.11 fold enrichment (6-mer frequency, TF over GST control) in the test with SPI1; 1.29 fold enrichment (6-mer frequency, TF over GST control) with SPIB; 1.26 fold enrichment (6-mer frequency, TF over GST control) with ELK3.

Turning to CGCCTT, the binding signal with FLI1 was 1.45 fold enrichment (6-mer frequency, TF over GST control); with ELK1, 1.43 fold enrichment (6-mer frequency, TF over GST control); in the test with GABPA, 1.45 fold enrichment (6-mer frequency, TF over GST control); with ERG, 1.44 fold enrichment (6-mer frequency, TF over GST control); with ELF1, 1.44 fold enrichment (6-mer frequency, TF over GST control); in the test with EHF it was 1.34 fold enrichment (6-mer frequency, TF over GST control). Also, the binding signal with SPI1 was 1.35 fold enrichment (6-mer frequency, TF over GST control); with SPIB, 1.43 fold enrichment (6-mer frequency, TF over GST control); in the test with ELK3 it was 1.46 fold enrichment (6-mer frequency, TF over GST control).

Take TCGCTT: the binding signal with FLI1 was 1.22 fold enrichment (6-mer frequency, TF over GST control); with ELK1, 1.3 fold enrichment (6-mer frequency, TF over GST control); with GABPA, 1.23 fold enrichment (6-mer frequency, TF over GST control); with ERG, 1.18 fold enrichment (6-mer frequency, TF over GST control); in the test with ELF1, 1.19 fold enrichment (6-mer frequency, TF over GST control); with EHF it was 1.2 fold enrichment (6-mer frequency, TF over GST control). Further, the binding signal with SPI1 is 1.08 fold enrichment (6-mer frequency, TF over GST control); with SPIB it was 1.38 fold enrichment (6-mer frequency, TF over GST control); with ELK3, 1.18 fold enrichment (6-mer frequency, TF over GST control).
